# Results: PubChem BioAssay AID624348 (National Center for Advancing Translational Sciences (NCATS), 2012)
# Calls of active or inactive are those of the source.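 Rule for the calls: active = concentration cutting cell viability by half at or below 20 µM after three days; inconclusive = half-viability concentration between 20 and 30 µM; inactive = half-viability concentration of 30 µM or more.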
# Test: qHTS for Inducers of the Endoplasmic Reticulum Stress Response (ERSR) in Human Glioma: Hit Validation in Cytotoxic Counterscreen
# Conditions: U87-MG glioma viability, CellTiter-Glo ATP luminescence, 72 h
# Description: Primary protein unfolding takes place for many diseases, including diabetes and hypoxia, , and triggers a reaction in the cells called ER stress response (ERSR). ). ERSR is designed as a repair mechanism, but ultimately leads to cell death via apoptosis if conditions triggering protein unfolding persist (1). The molecular clue to ERSR activation is the enhancement of the expression of key molecular chaperones, including the glucose regulated protein (GRP) 78. GRP78 is the main sensor for protein folding and the main actuator of the ERSR. In a collaboration between the Southern Research Institute and the NIH Chemical Genomics Center, a cell based screen was developed that reliably uses GRP78 as a sensor to identify small molecules as inducers of ERSR. In resting conditions, GRP78 binds proteins and acts as a natural repressor. Once unfolded proteins are present in the ER, GRP78 releases some of the repressors and binds to the unfolded proteins. The release of the repressors executes the ERSR program. Using a human glioma cell line in a miniaturized, luminescent format, a high-throughput screen was developed to identify actuators of the ERSR. This assay validates the hits identified in the primary screen in this cytotoxic counterscreen. Activity is undesirable in this assay. NIH Chemical Genomics Center [NCGC] NIH Molecular Libraries Probe Centers Network [MLPCN] MLPCN Grant: DA031669 Assay Submitter (PI): Maurizio Grimaldi, Southern Research Institute (1) Soboloff, J. and S. A. Berger (2002). "Sustained ER Ca2+ depletion suppresses protein synthesis and induces activation-enhanced cell death in mast cells." J Biol Chem 277(16): 13812-20.
# Wild type U87-MG are dispensed at density 1000 cells/well into Greiner white solid bottom 1536-well assay plates. […] The plates are incubated at room temperature for 10 minutes and read in a ViewLux high-throughput CCD imager (PerkinElmer), wherein end-point measurements of luminescence through the quantitation of the ATP content, an indicator of metabolically active cells, are acquired.
row,Structure (SMILES),outcome
1,Cc1ccc(-c2cc(NC(=O)C(C)Oc3ccc(C)c(C)c3)on2)cc1 (stereo not drawn),inactive
2,CC(C)Cc1nn2c(=O)cc(COC(=O)CNC(=O)c3ccc(C(C)(C)C)cc3)nc2s1,inactive
3,CC(=O)N1CCOc2cc(S(=O)(=O)Nc3c(C)cccc3C(C)C)c(Cl)cc21,inactive
